Consider 48 molecules from PubChem BioAssay AID686979 (National Center for Advancing Translational Sciences (NCATS), 2013).

The whole screen tested about 420,000 compounds, of which about 50,000 (12%) were called active. Roughly 26% stayed inconclusive and do not appear here. Many of the other results were omitted from the sample, so actives are more common in it than they were. Unmarked numbers belong to inactive results. Calls follow the shape of the dose curve; as a rule, active = well fitted inhibition curve with a large enough effect; inconclusive = small, poorly fitted or top-dose-only effect; inactive = flat fitted curve, though single readings scatter.
% is scaled to controls: 0 for no effect and ±100 for the full control effect; potency is read from the fitted curve at half-maximal effect.

The assay can be described thus: qHTS for Inhibitors of human tyrosyl-DNA phosphodiesterase 1 (TDP1): qHTS in cells in presence of CPT. Also: nearly all actives have a fitted effect of over 55% in size. Particulars: chicken DT40 Tdp1-/-;hTDP1 cells + 20 nM CPT, ATP luminescence, 48 h; series mostly up to 46.2 µM; activity change, negative = growth inhibition: at the top concentration. The gist of the method:
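Cell growth measured by CellTiter-Glo luminescence after a minimum 48 h, 37 C compound exposure with 20 nM CPT in Tdp1-knockout DT40 cells stably expressing hTDP1, seeded 400/well; qHTS titration format.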
As to `CCN(CC)C(=O)Oc1ccc(NC(=O)N2CCOCC2)cc1`, the “activity change, negative = growth inhibition” value was -13%.

For `COC(=O)C1=C(c2ccc(C(C)=O)cc2)C[C@@H]2CC[C@H]1N2C(=O)NCCNC(C)=O`, the “activity change, negative = growth inhibition” value was 4.65%.

Regarding `COc1cc(Cl)ccc1Nc1ncc(C(=O)N2CCN(c3ccccc3OC)CC2)c2ccccc12`, the Potency is 14.6 µM (active).

On to `Cn1c(O)c(C=NCCN2CCNCC2)c(=O)n(C)c1=O`, for which the “activity change, negative = growth inhibition” value was -0.667%.

As to `c1cncc(CNCCc2c[nH]c3ccccc23)c1`, the “activity change, negative = growth inhibition” value was -21.5%.

`CN1CCc2cc3c(cc2[C@H]1[C@@H]1OC(=O)c2c1ccc1c2OCO1)OCO3`: the Potency entry was “inactive”.

In the case of `COc1ccccc1C(=O)N[C@@H]1c2ccccc2C2(CCN(Cc3nc(C(C)C)cs3)CC2)[C@H]1O`, the Potency is 2.06 µM (active).

On to `O=c1c2ccccc2nc(-c2ccccc2)n1-c1ccccn1`, for which the “activity change, negative = growth inhibition” value was -16.3%.

On to `COC12CC[C@@]3(C[C@@H]1C(C)(O)C(C)(C)C)[C@H]1Cc4ccc(O)c5c4[C@@]3(CCN1CC1CC1)[C@H]2O5` (stereo partly drawn), for which the Potency is 24.1 µM (active).

In the case of `COC(=O)C1=C(c2c(C)noc2C)C[C@@H]2CC[C@H]1N2C(=O)NCc1ccc2c(c1)OCO2`, the “activity change, negative = growth inhibition” value was -0.834%.

In the case of `CN(C)P(=S)(Nc1ccccc1)C(Cl)(Cl)Cl` (stereo not drawn), the “activity change, negative = growth inhibition” value is -3.66%.

As to `CNC(=O)O/N=C(\N)Cc1csc2ccccc12`, the “activity change, negative = growth inhibition” value was -3.18%.

For the molecule `C[C@@]1([C@@H](NP(=O)(c2ccccc2)c2ccccc2)c2ccccc2)C[C@H]1CCO`, the Potency was 9.2 µM (active).

For `O=C(Nc1ccc(Cl)cc1C(=O)c1ccccc1)c1cc(Cl)cc(Cl)c1`, the “activity change, negative = growth inhibition” value was -9.22%.

Consider `CC/C(=N\NC(=O)c1ccccc1O)c1c(O)n(Cc2ccccc2)c(=O)[nH]c1=O`, for which the “activity change, negative = growth inhibition” value is -27.5%.

Turning to `C[C@]12CCC3C(CC[C@H]4[C@H](O)[C@H](O)CC[C@]34C)C1CCC2=O` (stereo partly drawn), the Potency is 16.4 µM (active).

Take `COc1ccc(C2Oc3c(I)c(OC)cc(OC)c3CC2O)cc1OC` (stereo not drawn): the “activity change, negative = growth inhibition” value was -8.1%.

Regarding `CC(=O)c1ccc(S(=O)(=O)N2CCN(c3nc4c(C)c(C)ccc4cc3C#N)CC2)cc1`, the Potency was 7.08 µM (active).

`CCC1(C)CC(CCNCc2ccc(N(C)C)cc2)(c2ccc(F)cc2)CCO1` (stereo not drawn): the Potency was 16.4 µM (active).

For the molecule `CC(=O)Nc1ccc(C(=O)C(Cc2ccccc2)N(C)C)cc1` (stereo not drawn), the “activity change, negative = growth inhibition” value is -14.9%.

With `O=C(COc1ccccc1Cl)Nc1ccc2nc(SCC(=O)N3CCCC3)sc2c1`, the Potency is 20.6 µM (active).

`CSc1nc2ccc(C)cc2c(=O)n1-c1cccnc1`: the “activity change, negative = growth inhibition” value is -17.6%.

With `NCCc1ccc(S(=O)(=O)F)cc1`, the “activity change, negative = growth inhibition” value was -19.2%.

As to `CC(C)=C[C@@H]1[C@@H](C(=O)OCc2coc(Cc3ccccc3)c2)C1(C)C`, the “activity change, negative = growth inhibition” value was 0.519%.

Turning to `CCCCCCCCCCCCn1ccc(=N)cc1`, the Potency is 0.461 µM (active).

In the case of `COc1cc(OC)cc(C2(C#N)CCN(C)CC2)c1`, the “activity change, negative = growth inhibition” value was -17.9%.

As to `Cc1nc2ccc(N3CCN(C)CC3)cc2nc1C`, the “activity change, negative = growth inhibition” value is 25.9%.

For the molecule `OCC#CC[N+]1(CC#Cc2ccccc2)CCCC1`, the “activity change, negative = growth inhibition” value was -6.84%.

Turning to `CCOC(=O)[C@]12Cc3ccccc3[C@H]1N(C1CCCCC1)C(=O)c1cc(OC)ccc12`, the Potency was 2.91 µM (active).

`C/C(=C\C=C/[C@@H](C)C(=O)O)[C@H]1CN[C@H](C(=O)O)[C@@H]1CC(=O)O`: the “activity change, negative = growth inhibition” value is -0.395%.

Regarding `COC(=O)CN(CCCl)P1(=O)OCCCN1CCCl` (stereo not drawn), the “activity change, negative = growth inhibition” value was 6.16%.

Regarding `CN1CCN(C(=O)O[C@@H]2c3nccnc3C(=O)N2c2ccc(Cl)cn2)CC1`, the “activity change, negative = growth inhibition” value is 6.19%.

On to `COc1cccc(OC)c1C(=O)NC(=S)N1C[C@H]2C[C@H](C1)c1cccc(=O)n1C2`, for which the “activity change, negative = growth inhibition” value is 29.1%.

For the molecule `CCN(CC)C(=O)c1ccc(NC(=O)c2cc(-n3cnnc3)ccc2Cl)cc1`, the “activity change, negative = growth inhibition” value is -5.77%.

On to `CCC(C)(O)C(=O)OC1C(=O)OC2CC3C(C)=CC(=O)C(O)C3(C)C3C4(O)OCC23C1C(C)C4O` (stereo not drawn), for which the Potency is 0.116 µM (active).

For the molecule `CC(C)c1c(CN(C)C(C)Cc2ccccc2)n(C)n(-c2ccccc2)c1=O` (stereo not drawn), the “activity change, negative = growth inhibition” value was 18.3% [at 21.1 µM].

Turning to `COC(=O)C1=C(c2cccc(OCc3ccccc3)c2)C[C@@H]2CC[C@H]1N2C(=O)NNCc1ccccc1`, the Potency is 20.6 µM (active).

Take `Cc1cc(N2C(=O)C3CCCN3C2c2ccc(Cl)c(Cl)c2)no1` (stereo not drawn): the “activity change, negative = growth inhibition” value is 6.24%.

As to `O=C1NC(=O)C(Cc2ccccc2)C(=O)N1`, the “activity change, negative = growth inhibition” value was -5.53%.

In the case of `O=C(N/N=C/c1c(O)n(Cc2ccccc2)c(=O)[nH]c1=O)c1ccccc1`, the “activity change, negative = growth inhibition” value was -19.8%.

For the molecule `CC(CC(C#N)(c1ccccc1)c1ccccc1)N1CCCCC1` (stereo not drawn), the “activity change, negative = growth inhibition” value was 14.4%.

Turning to `CCCC(C)n1[nH]c(=O)c2c1NC(=O)CSC2c1ccc(OC)c(OC)c1` (stereo not drawn), the “activity change, negative = growth inhibition” value was -9.47%.

Turning to `CN(Cc1cccc2ncccc12)C(=O)c1cnn(-c2nccc(-c3ccccc3F)n2)c1C1CC1`, the Potency was 5.17 µM (active).

With `Cn1c(O)c(C=Nc2ccc3c(c2)CCC3)c(=O)n(C)c1=O`, the “activity change, negative = growth inhibition” value is -10.6%.

In the case of `COC1CC(OC2CC[C@@]3(C=O)C4CC[C@]5(C)C(C6=CC(=O)OC6)CC[C@@]5(O)C4CC[C@]3(O)C2)OC(C)C1O` (stereo partly drawn), the Potency was 1.3 µM (active).

For `Cc1nn(Cc2ccccc2Cl)c(Cl)c1C(=O)OC(C(=O)NC(N)=O)C(C)C` (stereo not drawn), the “activity change, negative = growth inhibition” value is -2.59%.

`N#CC1=C(N)Oc2c(c(=O)oc3ccccc23)C1c1ccccc1OC(=O)c1cccs1` (stereo not drawn): the Potency is 18.4 µM (active).

As for `CC(=NC1CCN(Cc2ccccc2)CC1)c1c(O)n(C)c(=O)n(C)c1=O`, the “activity change, negative = growth inhibition” value was 2.92%.
